In PubChem BioAssay AID1159580 (chemical genetic matrix, 2015):
“And” between values parts separate entries of the source, which are not always exact repeats. Equal values may be shown once. Among all 5,500 compounds or so, about 2,000 (36%) were called active. Inconclusive results (about 18%) are left out. Cut-off read from the data, not from the text of the source: active = normalized growth mostly below about 0.91 (no sharp cut-off); inconclusive = no clear call, values can overlap the other calls; inactive = mostly above about 0.92. This is one part of the list.

Test: chemical genetic growth profiling, strain panel (AID 1159580);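 note: tested at 20 µM; growth read once vehicle control cultures reached saturation at 30 °C; 1 = growth at the plate median or of vehicle wells; lower values mean less growth of the strain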
Conditions: S. cerevisiae deletion strains, growth OD

Measured: normalized growth

CC(CCC(=O)O)[C@H]1CCC2C3CC[C@@H]4CCCC[C@]4(C)C3CC[C@@]21C (stereo partly drawn)
inactive: locus YAL013W, strain DEP1, active compounds read low 0.995 | locus YAL021C, strain ccr4, active compounds read low 1.01 | locus YAL026C, strain drs2, active compounds read low 1.01 | locus YAL030W, strain snc1, active compounds read low 1.01 | locus YBL061C, strain skt5, active compounds read low 1.02 | locus YBR009C, strain hhf1, active compounds read low 1.01 | locus YBR021W, strain FUR4, active compounds read low 0.987 | locus YBR023C, strain chs3, active compounds read low 1.03 | locus YBR171W, strain sec66, active compounds read low 1.02 | locus YBR229C, strain ROT2, active compounds read low 0.991 | locus YBR231C, strain swc5, active compounds read low 1.03 | locus YBR279W, strain paf1, active compounds read low 1.01 | locus YCL011C, strain gbp2, active compounds read low 1.02 | locus YCL016C, strain dcc1, active compounds read low 1.04 | locus YCL029C, strain bik1, active compounds read low 0.98 | locus YCL061C, strain MRC1, active compounds read low 1.02 | locus YCL069W, strain vba3, active compounds read low 1.01 | locus YCR088W, strain abp1, active compounds read low 1.01 | locus YDL005C, strain med2, active compounds read low 0.999 | locus YDL035C, strain GPR1, active compounds read low 0.982 | locus YDL040C, strain nat1, active compounds read low 1.01 | locus YDL074C, strain BRE1, active compounds read low 0.973 | locus YDL101C, strain DUN1, active compounds read low 1.01 | locus YDL185W, strain tfp1, active compounds read low 0.977 | locus YDL192W, strain arf1, active compounds read low 0.98 | locus YDR001C, strain nth1, active compounds read low 1.01 | locus YDR069C, strain doa4, active compounds read low 0.994 | locus YDR101C, strain arx1, active compounds read low 0.983 | locus YDR137W, strain rgp1, active compounds read low 1.05 | locus YDR150W, strain NUM1, active compounds read low 0.995 | locus YDR159W, strain sac3, active compounds read low 0.998 | locus YDR162C, strain NBP2, active compounds read low 1.04 | locus YDR195W, strain ref2 0.981 | locus YDR297W, strain sur2, active compounds read low 1.01 | locus YDR318W, strain mcm21, active compounds read low 0.988 | locus YDR334W, strain swr1, active compounds read low 1 | locus YDR335W, strain msn5, active compounds read low 1 | locus YDR388W, active compounds read low 0.987 | locus YDR392W, strain spt3, active compounds read low 0.943 | locus YDR502C, strain sam2, active compounds read low 0.979 | locus YEL003W, strain gim4, active compounds read low 1.01 | locus YEL037C, strain rad23, active compounds read low 0.993 | locus YEL061C, strain CIN8 (second series), active compounds read low 1.01 | locus YEL061C, strain CIN8, active compounds read low 0.995 | locus YER015W, strain faa2, active compounds read low 1 | locus YER016W, strain bim1, active compounds read low 1.01 | locus YER110C, active compounds read low 0.986 | locus YER111C, strain swi4, active compounds read low 1.02 | locus YER155C, strain BEM2 (second series), active compounds read low 1.03 | locus YER155C, strain BEM2, active compounds read low 0.989 | locus YER167W, strain BCK2, active compounds read low 0.98 | locus YFR010W, strain ubp6, active compounds read low 0.997 | locus YGL078C, strain dbp3, active compounds read low 0.989 | locus YGL086W, strain mad1, active compounds read low 0.985 | locus YGL167C, strain pmr1, active compounds read low 1.01 | locus YGL173C, strain kem1, active compounds read low 1.01 | locus YGL227W, strain vid30, active compounds read low 1.02 | locus YGL240W, strain doc1, active compounds read low 1.03 | locus YGL248W, strain PDE1, active compounds read low 1 | locus YGL253W, strain hxk2, active compounds read low 1 | locus YGR078C, strain PAC10, active compounds read low 1.02 | locus YGR135W, strain pre9, active compounds read low 1.02 | locus YGR252W, strain gcn5, active compounds read low 1.08 | locus YHR013C, strain ard1, active compounds read low 1.02 | locus YHR027C, strain rpn1, active compounds read low 0.995 | locus YHR030C, strain SLT2, active compounds read low 0.997 and 0.97 | locus YHR079C, strain IRE1 (second series), active compounds read low 0.981 | locus YHR079C, strain IRE1, active compounds read low 0.973 | locus YHR094C, strain hxt1, active compounds read low 0.985 | locus YHR129C, strain ARP1, active compounds read low 0.995 | locus YHR142W, strain chs7, active compounds read low 1 | locus YHR200W, strain rpn10, active compounds read low 0.995 | locus YIL066C, strain RNR3, active compounds read low 0.992 | locus YIL073C, strain SPO22, active compounds read low 1.02 | locus YIL125W, strain kgd1, active compounds read low 0.988 | locus YIR030C, strain dcg1, active compounds read low 0.985 | locus YJL092W, strain hpr5, active compounds read low 1.01 | locus YJL095W, strain BCK1 (second series), active compounds read low 1 | locus YJL095W, strain BCK1, active compounds read low 1.02 and 0.968 | locus YJL115W, strain asf1, active compounds read low 1.01 | locus YJL129C, strain trk1, active compounds read low 1.03 | locus YJL134W, strain LCB3, active compounds read low 0.996 | locus YJL154C, strain vps35, active compounds read low 1.01 | locus YJL164C, strain tpk1, active compounds read low 1.02 | locus YJL166W, strain qcr8, active compounds read low 1.01 | locus YJL168C, strain set2, active compounds read low 0.983 | locus YJL187C, strain SWE1 (second series), active compounds read low 1.01 | locus YJL187C, strain SWE1, active compounds read low 1.01
